Measurements published in the supplement of paper PMC11732987, “Enantioselective OTUD7B fragment discovery through chemoproteomics screening and high-throughput optimisation” (Communications Chemistry, 2025).

Tests used:
Experiment in all cases: log2 ratio of Biotin-Ahx-Ub-VS probe labelling (fragment/DMSO); higher = less target engagement (more negative = stronger competition), active = hit call of the paper (q ≤ 0.05, log2 ratio ≤ -1)
Conditions in all cases: compound concentration: 200 uM; treatment time: 3 h
USP42 = biological target: T1, USP42 (UniProt Q9H9J4)
T1 sequence (whole entry): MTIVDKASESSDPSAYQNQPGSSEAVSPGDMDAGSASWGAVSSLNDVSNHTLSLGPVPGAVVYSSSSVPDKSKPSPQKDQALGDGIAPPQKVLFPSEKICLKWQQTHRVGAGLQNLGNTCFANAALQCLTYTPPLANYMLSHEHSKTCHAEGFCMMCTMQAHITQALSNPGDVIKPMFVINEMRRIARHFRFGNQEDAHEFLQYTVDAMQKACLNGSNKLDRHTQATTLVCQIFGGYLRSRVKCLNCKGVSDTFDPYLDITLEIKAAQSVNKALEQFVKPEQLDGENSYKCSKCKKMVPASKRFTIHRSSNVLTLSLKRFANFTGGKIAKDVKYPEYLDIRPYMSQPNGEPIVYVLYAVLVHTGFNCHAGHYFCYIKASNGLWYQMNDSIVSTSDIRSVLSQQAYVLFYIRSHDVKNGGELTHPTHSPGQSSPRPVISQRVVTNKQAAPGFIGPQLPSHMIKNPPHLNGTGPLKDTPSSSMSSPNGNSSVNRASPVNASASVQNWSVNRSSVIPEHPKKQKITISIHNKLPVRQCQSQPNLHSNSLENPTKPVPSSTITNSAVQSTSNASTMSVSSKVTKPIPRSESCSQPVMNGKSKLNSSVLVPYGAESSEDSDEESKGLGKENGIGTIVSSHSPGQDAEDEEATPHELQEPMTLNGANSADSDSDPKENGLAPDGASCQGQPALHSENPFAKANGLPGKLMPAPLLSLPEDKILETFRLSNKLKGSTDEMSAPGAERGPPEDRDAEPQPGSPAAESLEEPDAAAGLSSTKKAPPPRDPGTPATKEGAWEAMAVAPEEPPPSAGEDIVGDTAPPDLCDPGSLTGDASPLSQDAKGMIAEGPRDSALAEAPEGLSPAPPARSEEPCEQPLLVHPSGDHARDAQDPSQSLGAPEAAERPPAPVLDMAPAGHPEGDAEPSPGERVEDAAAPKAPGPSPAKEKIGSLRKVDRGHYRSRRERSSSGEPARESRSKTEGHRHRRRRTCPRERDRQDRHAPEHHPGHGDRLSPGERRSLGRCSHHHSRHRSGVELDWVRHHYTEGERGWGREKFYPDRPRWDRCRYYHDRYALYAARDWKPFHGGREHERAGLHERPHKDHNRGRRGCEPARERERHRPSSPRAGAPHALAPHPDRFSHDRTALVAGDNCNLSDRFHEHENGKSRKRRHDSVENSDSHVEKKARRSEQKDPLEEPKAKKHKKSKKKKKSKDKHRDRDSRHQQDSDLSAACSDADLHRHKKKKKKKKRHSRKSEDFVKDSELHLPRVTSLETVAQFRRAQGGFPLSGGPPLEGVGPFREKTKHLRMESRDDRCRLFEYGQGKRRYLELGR
In short: (§1)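 HEK293T lysate in Tris/CHAPS/IGEPAL buffer with protease inhibitors (495 µg per sample) was given fragment at 200 µM or vehicle for 3 h, in triplicate. It then received Biotin-Ahx-Ub-VS at 0.5 µM final for 1 h. Labelled DUBs were NeutrAvidin-enriched, digested with LysC and trypsin, and run by diaPASEF LC-MS/MS. Values are average log2 fragment/vehicle ratios by unpaired t-test on global-median-normalised Spectronaut quantities of proteins with ≥2 unique peptides.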

USP46 = USP46 (UniProt P62068)
Chain of USP46 (P62068 whole entry): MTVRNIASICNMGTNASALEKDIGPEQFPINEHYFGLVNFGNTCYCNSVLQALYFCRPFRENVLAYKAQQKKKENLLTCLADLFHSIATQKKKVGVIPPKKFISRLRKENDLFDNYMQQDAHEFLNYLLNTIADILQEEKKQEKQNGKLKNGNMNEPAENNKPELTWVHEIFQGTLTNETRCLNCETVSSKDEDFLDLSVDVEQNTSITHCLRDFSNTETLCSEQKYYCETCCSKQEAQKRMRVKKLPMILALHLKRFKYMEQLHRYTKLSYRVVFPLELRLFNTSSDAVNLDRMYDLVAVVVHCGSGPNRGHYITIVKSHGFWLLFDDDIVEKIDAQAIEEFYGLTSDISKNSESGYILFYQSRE
In short: as §1

USP47 = biological target: T2, USP47 (UniProt Q96K76)
T2 sequence (whole entry): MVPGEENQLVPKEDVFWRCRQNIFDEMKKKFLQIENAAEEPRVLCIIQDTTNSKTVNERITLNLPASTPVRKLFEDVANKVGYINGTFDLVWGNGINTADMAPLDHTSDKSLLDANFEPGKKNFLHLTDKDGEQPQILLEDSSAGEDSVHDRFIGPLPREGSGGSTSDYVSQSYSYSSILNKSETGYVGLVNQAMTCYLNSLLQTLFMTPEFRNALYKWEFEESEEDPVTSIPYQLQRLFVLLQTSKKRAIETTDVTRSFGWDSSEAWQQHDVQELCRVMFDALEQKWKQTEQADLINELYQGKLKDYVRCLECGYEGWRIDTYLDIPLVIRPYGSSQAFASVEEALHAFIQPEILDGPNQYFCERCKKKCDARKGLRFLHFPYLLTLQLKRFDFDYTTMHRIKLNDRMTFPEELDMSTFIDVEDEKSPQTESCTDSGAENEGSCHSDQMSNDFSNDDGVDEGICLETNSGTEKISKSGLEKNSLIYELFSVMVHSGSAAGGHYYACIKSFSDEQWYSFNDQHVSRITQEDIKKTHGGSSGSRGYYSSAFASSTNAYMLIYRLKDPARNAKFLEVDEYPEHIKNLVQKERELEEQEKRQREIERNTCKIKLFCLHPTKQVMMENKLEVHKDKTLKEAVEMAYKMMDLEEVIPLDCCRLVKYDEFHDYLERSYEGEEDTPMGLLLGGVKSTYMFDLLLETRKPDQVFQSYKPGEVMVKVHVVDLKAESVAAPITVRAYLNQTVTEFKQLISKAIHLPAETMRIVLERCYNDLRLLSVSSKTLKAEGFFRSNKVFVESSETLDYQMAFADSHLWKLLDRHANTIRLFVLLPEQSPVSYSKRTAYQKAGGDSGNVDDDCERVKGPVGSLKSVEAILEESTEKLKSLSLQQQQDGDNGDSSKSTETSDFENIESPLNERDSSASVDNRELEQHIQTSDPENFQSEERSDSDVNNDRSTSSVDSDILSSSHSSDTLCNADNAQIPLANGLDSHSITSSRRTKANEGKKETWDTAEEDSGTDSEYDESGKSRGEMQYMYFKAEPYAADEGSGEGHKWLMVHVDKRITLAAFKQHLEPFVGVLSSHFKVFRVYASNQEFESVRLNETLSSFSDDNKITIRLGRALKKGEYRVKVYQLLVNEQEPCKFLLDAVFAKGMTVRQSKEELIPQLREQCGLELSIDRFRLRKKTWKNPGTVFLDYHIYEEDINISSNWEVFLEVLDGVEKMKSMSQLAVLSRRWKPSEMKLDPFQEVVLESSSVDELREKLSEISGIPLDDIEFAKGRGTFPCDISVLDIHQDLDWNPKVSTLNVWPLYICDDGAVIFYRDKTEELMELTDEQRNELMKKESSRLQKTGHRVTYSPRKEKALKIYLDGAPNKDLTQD
In short: as §1

USP48 = biological target: T3, USP48 (UniProt Q86UV5)
T3 sequence (whole entry): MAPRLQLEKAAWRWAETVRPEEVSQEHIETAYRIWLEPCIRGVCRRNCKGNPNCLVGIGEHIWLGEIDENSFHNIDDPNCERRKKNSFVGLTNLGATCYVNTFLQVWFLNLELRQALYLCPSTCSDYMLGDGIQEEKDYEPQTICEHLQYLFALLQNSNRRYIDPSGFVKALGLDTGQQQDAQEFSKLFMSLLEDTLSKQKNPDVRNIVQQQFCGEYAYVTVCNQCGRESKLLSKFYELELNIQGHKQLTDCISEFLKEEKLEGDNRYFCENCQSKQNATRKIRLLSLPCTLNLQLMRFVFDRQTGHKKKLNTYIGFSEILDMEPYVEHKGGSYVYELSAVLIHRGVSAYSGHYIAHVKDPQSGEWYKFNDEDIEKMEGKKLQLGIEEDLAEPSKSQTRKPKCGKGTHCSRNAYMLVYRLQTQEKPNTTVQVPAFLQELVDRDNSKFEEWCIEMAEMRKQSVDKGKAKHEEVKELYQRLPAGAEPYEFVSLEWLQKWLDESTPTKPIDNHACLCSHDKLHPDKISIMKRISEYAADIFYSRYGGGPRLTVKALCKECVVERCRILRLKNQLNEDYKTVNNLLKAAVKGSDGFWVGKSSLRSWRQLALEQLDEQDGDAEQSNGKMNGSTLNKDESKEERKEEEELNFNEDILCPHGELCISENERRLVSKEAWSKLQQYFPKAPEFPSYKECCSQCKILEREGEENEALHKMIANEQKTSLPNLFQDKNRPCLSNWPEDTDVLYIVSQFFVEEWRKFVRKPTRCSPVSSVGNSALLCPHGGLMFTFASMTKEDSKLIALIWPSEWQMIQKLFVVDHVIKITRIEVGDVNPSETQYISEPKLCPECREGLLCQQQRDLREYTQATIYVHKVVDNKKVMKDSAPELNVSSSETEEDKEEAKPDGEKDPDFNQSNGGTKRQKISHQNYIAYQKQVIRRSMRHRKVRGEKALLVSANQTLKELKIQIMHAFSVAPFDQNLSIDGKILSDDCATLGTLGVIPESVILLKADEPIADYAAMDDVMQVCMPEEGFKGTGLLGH
In short: as §1

USP5 = biological target: T4, USP5 (UniProt P45974)
T4 sequence (whole entry): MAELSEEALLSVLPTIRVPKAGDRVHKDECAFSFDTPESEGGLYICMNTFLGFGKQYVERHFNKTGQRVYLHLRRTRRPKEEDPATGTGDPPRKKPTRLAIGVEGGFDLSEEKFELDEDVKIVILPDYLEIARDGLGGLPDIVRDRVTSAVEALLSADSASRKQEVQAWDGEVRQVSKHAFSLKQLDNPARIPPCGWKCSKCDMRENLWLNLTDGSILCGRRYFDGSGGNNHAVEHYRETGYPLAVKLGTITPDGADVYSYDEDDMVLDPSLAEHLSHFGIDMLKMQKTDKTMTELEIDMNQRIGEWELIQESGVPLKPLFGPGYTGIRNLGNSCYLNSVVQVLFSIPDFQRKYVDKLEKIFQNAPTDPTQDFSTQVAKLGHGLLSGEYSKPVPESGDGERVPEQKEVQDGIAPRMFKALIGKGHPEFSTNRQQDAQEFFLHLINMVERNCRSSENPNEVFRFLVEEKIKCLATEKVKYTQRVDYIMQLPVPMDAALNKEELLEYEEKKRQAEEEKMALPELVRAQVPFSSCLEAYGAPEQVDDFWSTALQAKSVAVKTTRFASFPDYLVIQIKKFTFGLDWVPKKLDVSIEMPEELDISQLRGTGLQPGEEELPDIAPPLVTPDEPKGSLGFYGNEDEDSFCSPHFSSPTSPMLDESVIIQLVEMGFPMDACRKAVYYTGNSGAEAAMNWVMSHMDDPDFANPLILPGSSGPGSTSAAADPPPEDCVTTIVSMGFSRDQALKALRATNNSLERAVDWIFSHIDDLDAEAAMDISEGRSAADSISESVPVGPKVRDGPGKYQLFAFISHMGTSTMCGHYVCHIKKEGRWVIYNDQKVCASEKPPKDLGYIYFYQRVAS
In short: as §1

USP54 = USP54 (UniProt Q70EL1)
Chain of USP54 (Q70EL1 whole entry): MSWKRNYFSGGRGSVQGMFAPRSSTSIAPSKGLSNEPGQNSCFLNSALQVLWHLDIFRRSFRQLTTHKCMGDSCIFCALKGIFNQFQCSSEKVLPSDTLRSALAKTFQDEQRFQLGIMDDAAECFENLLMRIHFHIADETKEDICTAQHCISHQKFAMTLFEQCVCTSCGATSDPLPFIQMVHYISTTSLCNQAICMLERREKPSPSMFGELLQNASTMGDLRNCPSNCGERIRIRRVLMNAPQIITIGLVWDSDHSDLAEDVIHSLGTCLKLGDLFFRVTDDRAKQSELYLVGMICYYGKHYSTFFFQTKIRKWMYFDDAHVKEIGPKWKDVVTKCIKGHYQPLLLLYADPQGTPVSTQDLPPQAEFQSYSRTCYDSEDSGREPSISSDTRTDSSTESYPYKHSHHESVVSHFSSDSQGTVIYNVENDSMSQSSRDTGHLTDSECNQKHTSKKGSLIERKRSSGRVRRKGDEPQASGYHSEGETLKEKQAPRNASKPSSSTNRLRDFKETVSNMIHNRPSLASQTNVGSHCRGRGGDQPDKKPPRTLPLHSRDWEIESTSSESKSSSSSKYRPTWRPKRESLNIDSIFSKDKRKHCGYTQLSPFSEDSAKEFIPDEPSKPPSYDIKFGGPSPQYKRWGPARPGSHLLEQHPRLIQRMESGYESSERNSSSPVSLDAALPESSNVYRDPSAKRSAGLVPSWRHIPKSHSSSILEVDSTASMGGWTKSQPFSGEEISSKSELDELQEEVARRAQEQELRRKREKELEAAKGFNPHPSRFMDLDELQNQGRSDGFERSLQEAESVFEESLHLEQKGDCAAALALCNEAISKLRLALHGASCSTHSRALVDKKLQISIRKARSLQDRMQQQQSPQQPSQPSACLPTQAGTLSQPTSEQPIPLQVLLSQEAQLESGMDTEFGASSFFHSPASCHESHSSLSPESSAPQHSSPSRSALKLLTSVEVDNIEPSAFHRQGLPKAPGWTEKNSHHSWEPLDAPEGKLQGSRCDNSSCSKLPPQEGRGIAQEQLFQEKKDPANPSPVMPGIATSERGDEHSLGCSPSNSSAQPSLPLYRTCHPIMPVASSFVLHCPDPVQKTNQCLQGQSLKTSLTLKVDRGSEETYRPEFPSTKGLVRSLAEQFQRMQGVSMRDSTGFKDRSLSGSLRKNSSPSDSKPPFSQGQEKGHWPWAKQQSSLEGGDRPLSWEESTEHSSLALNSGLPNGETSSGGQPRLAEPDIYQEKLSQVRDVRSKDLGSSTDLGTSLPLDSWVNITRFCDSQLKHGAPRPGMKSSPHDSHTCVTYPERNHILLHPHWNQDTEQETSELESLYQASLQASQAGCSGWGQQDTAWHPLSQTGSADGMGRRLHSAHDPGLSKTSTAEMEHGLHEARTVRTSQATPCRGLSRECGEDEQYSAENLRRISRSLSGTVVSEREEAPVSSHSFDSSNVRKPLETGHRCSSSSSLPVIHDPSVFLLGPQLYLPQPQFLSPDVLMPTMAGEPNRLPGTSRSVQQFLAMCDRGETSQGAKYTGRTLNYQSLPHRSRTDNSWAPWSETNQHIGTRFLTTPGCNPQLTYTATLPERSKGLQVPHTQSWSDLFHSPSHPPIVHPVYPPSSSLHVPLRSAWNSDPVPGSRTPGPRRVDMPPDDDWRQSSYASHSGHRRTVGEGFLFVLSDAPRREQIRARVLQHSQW
In short: as §1

USP7 = USP7 (UniProt Q93009)
In short: as §1

USP8 = biological target: T5, USP8 (UniProt P40818)
T5 sequence (whole entry): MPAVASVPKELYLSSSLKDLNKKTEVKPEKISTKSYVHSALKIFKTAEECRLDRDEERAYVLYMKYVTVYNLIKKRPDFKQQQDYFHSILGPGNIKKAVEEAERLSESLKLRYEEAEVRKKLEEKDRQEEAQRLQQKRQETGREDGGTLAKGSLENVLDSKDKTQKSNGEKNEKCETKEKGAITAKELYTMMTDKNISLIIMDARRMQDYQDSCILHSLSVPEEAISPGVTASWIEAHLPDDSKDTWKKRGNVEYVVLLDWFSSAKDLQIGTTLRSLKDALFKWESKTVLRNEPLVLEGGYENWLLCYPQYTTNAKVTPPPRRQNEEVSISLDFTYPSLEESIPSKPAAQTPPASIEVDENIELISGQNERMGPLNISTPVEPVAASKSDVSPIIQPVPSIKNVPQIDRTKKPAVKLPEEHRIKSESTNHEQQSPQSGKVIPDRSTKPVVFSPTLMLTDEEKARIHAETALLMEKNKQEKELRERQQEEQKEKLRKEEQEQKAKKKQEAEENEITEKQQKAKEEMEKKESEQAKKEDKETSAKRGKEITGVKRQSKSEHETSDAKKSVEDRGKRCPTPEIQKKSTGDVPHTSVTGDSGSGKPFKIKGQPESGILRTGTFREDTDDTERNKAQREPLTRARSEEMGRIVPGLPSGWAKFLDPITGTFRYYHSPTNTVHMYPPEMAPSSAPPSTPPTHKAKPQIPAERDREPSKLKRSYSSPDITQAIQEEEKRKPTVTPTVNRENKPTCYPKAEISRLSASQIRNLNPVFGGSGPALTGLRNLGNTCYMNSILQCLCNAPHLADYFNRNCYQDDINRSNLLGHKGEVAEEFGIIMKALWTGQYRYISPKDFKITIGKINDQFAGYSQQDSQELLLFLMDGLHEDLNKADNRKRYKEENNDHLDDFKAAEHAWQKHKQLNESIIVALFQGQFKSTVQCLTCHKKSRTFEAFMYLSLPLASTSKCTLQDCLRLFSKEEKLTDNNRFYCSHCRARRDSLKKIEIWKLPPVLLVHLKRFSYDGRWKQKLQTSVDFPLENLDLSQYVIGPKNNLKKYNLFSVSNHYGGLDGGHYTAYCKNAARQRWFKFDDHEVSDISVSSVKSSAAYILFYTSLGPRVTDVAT
In short: as §1

USP9X = USP9X (UniProt Q93008)
Chain of USP9X (Q93008 whole entry): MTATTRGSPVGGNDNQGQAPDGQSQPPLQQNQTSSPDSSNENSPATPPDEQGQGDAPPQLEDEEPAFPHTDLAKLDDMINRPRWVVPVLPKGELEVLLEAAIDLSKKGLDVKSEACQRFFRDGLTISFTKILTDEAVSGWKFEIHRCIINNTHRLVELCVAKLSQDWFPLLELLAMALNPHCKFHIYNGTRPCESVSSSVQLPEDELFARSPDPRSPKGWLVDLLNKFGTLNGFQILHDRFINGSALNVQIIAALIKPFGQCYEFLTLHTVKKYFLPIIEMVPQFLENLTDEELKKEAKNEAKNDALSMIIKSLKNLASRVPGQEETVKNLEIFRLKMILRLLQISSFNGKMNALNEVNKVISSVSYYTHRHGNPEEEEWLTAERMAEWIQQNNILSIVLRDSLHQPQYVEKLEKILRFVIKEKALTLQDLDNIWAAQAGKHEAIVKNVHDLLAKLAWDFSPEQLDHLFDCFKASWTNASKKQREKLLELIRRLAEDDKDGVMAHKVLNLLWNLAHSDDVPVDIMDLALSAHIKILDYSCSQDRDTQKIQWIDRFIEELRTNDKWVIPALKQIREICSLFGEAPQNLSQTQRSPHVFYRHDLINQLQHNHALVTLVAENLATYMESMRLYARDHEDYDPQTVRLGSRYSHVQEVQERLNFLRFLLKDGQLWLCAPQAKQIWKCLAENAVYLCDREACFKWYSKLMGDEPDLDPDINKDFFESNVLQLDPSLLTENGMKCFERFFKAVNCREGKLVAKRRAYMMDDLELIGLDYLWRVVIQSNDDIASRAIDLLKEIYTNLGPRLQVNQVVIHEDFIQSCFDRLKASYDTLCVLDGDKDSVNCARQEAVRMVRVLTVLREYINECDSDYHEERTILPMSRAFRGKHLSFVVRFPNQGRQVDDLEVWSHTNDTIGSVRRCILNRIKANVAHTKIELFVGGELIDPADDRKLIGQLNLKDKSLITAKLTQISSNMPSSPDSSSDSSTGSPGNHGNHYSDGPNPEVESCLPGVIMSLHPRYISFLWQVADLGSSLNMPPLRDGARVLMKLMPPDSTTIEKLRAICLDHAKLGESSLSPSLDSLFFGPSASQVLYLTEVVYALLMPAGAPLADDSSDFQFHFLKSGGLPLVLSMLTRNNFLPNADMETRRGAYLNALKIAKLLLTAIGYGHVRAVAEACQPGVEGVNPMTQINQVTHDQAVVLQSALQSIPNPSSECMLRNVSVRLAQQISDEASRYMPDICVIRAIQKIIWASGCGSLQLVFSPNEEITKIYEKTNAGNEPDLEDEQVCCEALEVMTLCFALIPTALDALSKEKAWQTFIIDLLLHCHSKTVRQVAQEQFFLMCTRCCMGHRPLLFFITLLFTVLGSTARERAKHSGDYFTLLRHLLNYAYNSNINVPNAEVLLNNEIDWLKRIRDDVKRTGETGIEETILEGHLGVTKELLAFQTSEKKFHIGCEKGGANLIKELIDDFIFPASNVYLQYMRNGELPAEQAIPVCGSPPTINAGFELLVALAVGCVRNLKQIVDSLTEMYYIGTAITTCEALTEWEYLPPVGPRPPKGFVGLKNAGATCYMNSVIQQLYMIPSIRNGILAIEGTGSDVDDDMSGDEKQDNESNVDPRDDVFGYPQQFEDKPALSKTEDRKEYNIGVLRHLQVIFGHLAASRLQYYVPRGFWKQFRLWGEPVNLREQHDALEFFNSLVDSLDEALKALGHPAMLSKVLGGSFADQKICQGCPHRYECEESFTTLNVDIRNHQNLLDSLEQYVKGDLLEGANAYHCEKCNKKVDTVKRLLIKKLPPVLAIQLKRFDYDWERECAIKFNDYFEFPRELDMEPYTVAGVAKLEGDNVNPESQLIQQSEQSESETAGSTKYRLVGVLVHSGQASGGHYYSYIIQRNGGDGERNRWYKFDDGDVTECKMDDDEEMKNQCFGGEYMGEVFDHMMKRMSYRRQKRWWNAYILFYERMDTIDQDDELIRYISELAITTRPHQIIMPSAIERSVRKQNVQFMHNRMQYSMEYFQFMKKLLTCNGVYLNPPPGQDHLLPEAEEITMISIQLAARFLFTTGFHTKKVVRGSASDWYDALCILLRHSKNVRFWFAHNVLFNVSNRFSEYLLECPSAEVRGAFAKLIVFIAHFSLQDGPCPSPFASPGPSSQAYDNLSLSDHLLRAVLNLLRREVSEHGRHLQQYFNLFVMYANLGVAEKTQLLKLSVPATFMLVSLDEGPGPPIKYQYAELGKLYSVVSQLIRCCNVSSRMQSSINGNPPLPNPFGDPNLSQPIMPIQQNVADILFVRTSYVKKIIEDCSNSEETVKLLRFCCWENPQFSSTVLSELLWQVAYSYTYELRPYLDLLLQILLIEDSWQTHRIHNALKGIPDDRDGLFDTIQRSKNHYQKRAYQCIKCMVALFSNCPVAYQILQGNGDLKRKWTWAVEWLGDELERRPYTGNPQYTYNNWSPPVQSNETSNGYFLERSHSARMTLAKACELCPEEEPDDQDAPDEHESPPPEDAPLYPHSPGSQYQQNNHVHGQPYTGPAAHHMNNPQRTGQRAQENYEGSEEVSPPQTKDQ
In short: as §1

UniProt O00487 = biological target: UniProt O00487
Chain of UniProt O00487 (O00487 whole entry): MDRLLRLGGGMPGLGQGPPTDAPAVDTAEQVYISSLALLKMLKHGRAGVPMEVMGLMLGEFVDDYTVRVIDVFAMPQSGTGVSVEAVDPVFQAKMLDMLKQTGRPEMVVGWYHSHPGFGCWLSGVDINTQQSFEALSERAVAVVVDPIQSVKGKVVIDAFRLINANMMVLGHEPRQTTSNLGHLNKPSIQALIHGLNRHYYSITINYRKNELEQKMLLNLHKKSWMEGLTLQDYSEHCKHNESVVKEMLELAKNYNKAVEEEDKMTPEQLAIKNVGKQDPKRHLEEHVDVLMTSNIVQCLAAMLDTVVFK
In short: as §1

Measured: log2 ratio of Biotin-Ahx-Ub-VS probe labelling

CN1C(=O)c2ccc(NC(=O)CCl)cc2C1=O
inactive: USP42 0.714 | USP46 -0.152 | USP47 -0.217 | USP48 -0.208 | USP5 -0.508 | USP54 0.112 | USP7 -0.743 | USP8 -0.236 | USP9X -0.202 | UniProt O00487 0.0214
